{"source": "PubChem BioAssay (EPA / NIEHS)", "note": "Values joined by “and” are separate entries in the source; they are usually repeats but may differ in a detail not shown here. Equal entries are not always repeated. Where a structure was tested more than once in an assay, its records may differ in their call. Active and inactive are the calls of the source. Rule for the calls: active = hit-call score of the fitted dose curve at least 0.9, where 1 is the maximum; inactive = score below 0.9."}
{"read-out": "TIMP metallopeptidase inhibitor 2 (TIMP2), TIMP2 (gene 7077)", "experiment": "BSK_hDFCGF_TIMP2: BioMAP Diversity Plus: hDFCGF Assay for TIMP metallopeptidase inhibitor 2 (TIMP2) Biomarker Activity (AID 2284289)", "conditions": "primary human foreskin fibroblasts", "method": "BSK_hDFCGF is a cell-based, multiplexed-readout assay that uses foreskin fibroblast, a human skin primary cell, with measurements taken at 24 hours after chemical dosing in a 96-well plate.BSK_hDFCGF_TIMP2 is an assay component measured in the BSK_hDFCGF assay. It measures TIMP-2 antibody related to regulation of gene expression using ELISA technology.Data from the assay component BSK_hDFCGF_TIMP2 was analyzed at the endpoint, BSK_hDFCGF_TIMP2, in the positive analysis fitting direction relative to DMSO as the negative control and baseline of activity. Using a type of binding reporter, gain or loss-of-signal activity can be used to understand protein changes. To generalize the intended target to other relatable targets, this assay endpoint is annotated to the 'protease' intended target family, where the subfamily is 'matrix metalloproteinase'.\nThe levels of cell surface (or secreted, indicated by the prefix \"s\") biomarker endpoints were measured by ELISA. Overt cytotoxicity to cells in confluent adherent cultures (all systems other than the BT system) was assessed by measuring total protein levels using sulforhodamine B (SRB) staining in parallel cultures at the time of biomarker measurements, indicated as SRB endpoints. For proliferation assays for adherent cell types, individual cell types are cultured at sub-confluence and relative cell numbers quantified by SRB staining at time points optimized for each system (48 h: 3C and CASM3C systems; 72 h: BT and HDF3CGF systems; 96 h: SAg system). SRB was performed by staining cells with 0.1% SRB after fixation with 10% TCA and reading wells at 560 nm.Viability and proliferation of PBMC (T cells) was quantified by Alamar Blue reduction for the SAg and BT systems. For PBMC viability (referred to as PBMC Cytotoxicity within the assay endpoint names), cells were plated (75,000/well in a 96-well plate) and then chemical samples added for 1 h before addition of activators, SEB and TSST-1 (20 ng/mL final concentration each). Cells were incubated for 90 h. Then, Alamar Blue (20 uL/well) (Invitrogen, Cat DAL1100) was added for 6 h, and the plates were read with a fluorescence microplate reader at 546/580 nm (excitation/emission). For PBMC proliferation, cells were plated and activated as above but incubated for only 16 h prior to addition of Alamar Blue. Plates were read after 6 h."}
{"smiles": "OCC(F)(OC(F)(F)C(F)(OC(F)(F)C(F)(F)C(F)(F)F)C(F)(F)F)C(F)(F)F", "note": "(stereo not given)", "AC50": "2.07 µM (active) and 198 nM (active)"}
{"smiles": "c1ccc(OCCOc2ccccc2)cc1", "outcome": "inactive", "AC50": "3.6 µM (active)"}
{"smiles": "CCCCN(CCO)CCO", "outcome": "inactive", "AC50": "4.34 µM (active)"}
{"smiles": "CC(C)(CO)CO", "outcome": "inactive"}
{"smiles": "O=C(O)C(F)(F)C(F)(F)C(F)(F)C(F)(F)C(F)(F)C(F)(F)C(F)(F)C(F)F", "outcome": "inactive"}
{"smiles": "CC(C)CCCC(C)(C)O", "outcome": "inactive"}
{"smiles": "O=C(O)C(F)(F)OC(F)(F)C(F)(F)OC(F)(F)C(F)(F)C(F)(F)C(F)(F)F", "outcome": "inactive"}
{"smiles": "CC(=O)c1ccc(C)cc1", "outcome": "inactive"}
{"smiles": "CCCO[Si](OCCC)(OCCC)OCCC", "outcome": "inactive"}
{"smiles": "C=C(C)C(=O)OCCC(F)(F)C(F)(F)C(F)(F)C(F)(F)C(F)(F)C(F)(F)C(F)(F)C(F)(F)F", "outcome": "inactive"}
{"smiles": "O=S(=O)(O)C(F)(F)C(F)(F)OC(F)(F)C(F)(F)F", "outcome": "inactive"}
{"smiles": "C=C(F)C(=O)OC(C(F)(F)F)C(F)(F)F", "outcome": "inactive"}
{"smiles": "CCn1cc(C(=O)O)c(=O)c2ccc(C)nc21", "outcome": "inactive"}
